Experimental data as given in PubChem BioAssay AID431 (Sanford-Burnham Center for Chemical Genomics, 2006).
Screen size: about 63,000 compounds; about 1,100 (1.7%) were called active. The sample holds actives, similar compounds and a random draw of the others, so the mix is not that of the screen.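 Rule for the calls: active = compounds whose percent cytotoxicity in the single-dose primary screen, scaled between solvent and toxic-drug controls, exceeds 50; inactive = the rest.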 Entries with a potency or affinity are not part of this list.

Test: cytotoxicity in KRAS-transformed pancreatic duct cells, primary screen, cell-based, fluorescence, HTS (AID 431);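 note: 0% = DMSO solvent wells and 100% = doxorubicin-treated wells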
Settings: HPDE-C7K KRASV12 cells, Alamar Blue viability, 48 h; at 10 µM; stronger effect = higher value

Structure (SMILES) | cytotoxicity
CCOc1ccccc1-c1nnc(SCC(=O)Nc2ccccc2)o1 | -17.6% (inactive)
CCOC(=O)CSC1=C(C#N)C(c2ccc(Cl)cc2)CC(=O)N1 (stereo not drawn) | -10.7% (inactive)
Cc1cc(N2CCN(c3ccccc3)CC2)nc(-c2ccccc2)n1 | -1.4% (inactive)
CC(C)Cn1c(Br)nc2c1c(=O)n(CCC#N)c(=O)n2C | -5.5% (inactive)
CCc1ccc(NC(=O)c2noc3c2CCCCC3)cc1 | 3.4% (inactive)
CCCCOc1ccc(-c2ncc(Cl)cn2)cc1 | -15% (inactive)
COC(=O)C1=C(C)n2cnnc2NC1c1ccc(Cl)cc1 (stereo not drawn) | 6.1% (inactive)
O=C(Nc1ccc2c(c1)OCCO2)C1CCCN(S(=O)(=O)c2cnc[nH]2)C1 (stereo not drawn) | -1.8% (inactive)
CCn1c(SCC(=O)N2CCCC2)nc2c1c(=O)n(C)c(=O)n2C | -12.3% (inactive)
COC(=O)C1C(=O)c2c([nH]c(C(=O)OCCOC(C)C)c2C)CC1C (stereo not drawn) | -0.2% (inactive)
COc1ccccc1NC(=O)Nc1ccc2c(c1)OCCO2 | -11.4% (inactive)
Nc1cc(C(=O)N2CCCC2)cc(C(=O)N2CCCC2)c1 | 6.7% (inactive)
Clc1ccc(Cn2ncc3c(NCc4ccco4)ncnc32)c(Cl)c1 | 60.9% (active)
COc1ccc(CN(CCCN2CCOCC2)C(=O)Nc2ccccc2)cc1OC | 13.2% (inactive)
CN1CCN(C(c2cccnc2)c2ccc3cccnc3c2O)CC1 (stereo not drawn) | -15.1% (inactive)
N#CC1=C(SCC(=O)NC23CC4CC(CC(C4)C2)C3)NC(=O)C(C#N)C12CCCCC2 (stereo not drawn) | 45.6% (inactive)
COc1ccc(OC)c(S(=O)(=O)Nc2cc(OC)c(Cl)cc2OC)c1 | 6.9% (inactive)
COc1ccc(C(O)C(CN2CCOCC2)c2ccccc2)cc1F (stereo not drawn) | -8.6% (inactive)
CCCCCC1CC(CC(=O)O)C(=O)O1 (stereo not drawn) | -13.6% (inactive)
COC(=O)/C(=C1/Oc2cc3c(cc2S1)OCO3)C(F)(F)F | -15.1% (inactive)
CCc1nnc(NC(=O)CSc2nc(C)c3c(c2C#N)CCCC3)s1 | 75.3% (active)

Structure (SMILES) | cytotoxicity
N#Cc1ccc(CSc2nnc(-c3ccccn3)n2-c2ccccc2)cc1 | 10.8% (inactive)
O=C(c1cccc(C(=O)N2CCN(c3ncccn3)CC2)c1)N1CCN(c2ncccn2)CC1 | -2.4% (inactive)
COc1ccc(NS(=O)(=O)c2cc(OC)ccc2NC(=O)c2cc(C)oc2C)cc1 | 48.5% (inactive)
Clc1ccc(OCc2nn3c(C4CCCCC4)nnc3s2)cc1 | 17.1% (inactive)
CCOc1ccc(/C(O)=C2\C(=O)C(=O)N(CCN(C)C)C2c2cc(OC)ccc2OC)cc1Cl (stereo not drawn) | -1.7% (inactive)
N#Cc1nc(COc2ccc(-c3ccccc3)cc2)oc1NCCCN1CCOCC1 | 50.8% (active)
COc1ccccc1N1CCN(C(=O)c2ccc(NC(C)=O)cc2)CC1 | -1.4% (inactive)
Cn1c(CCCCCN)nc2ccccc21 | -27.2% (inactive)
O=C(CSC1=NCCS1)Nc1ccnc2ccccc12 | -15.4% (inactive)
COC(=O)C(C(=O)Nc1cc(C)on1)C1CCCCCC1 (stereo not drawn) | -4.9% (inactive)
Cc1noc(C(=O)Nc2c(C)nn(Cc3ccccc3)c2C)c1Cl | -3.9% (inactive)
O=C(Oc1ccc2c(c1)OCO2)c1cc2c(s1)CCC2 | 66.1% (active)
Nc1nc(NC(=O)c2cccnc2)nn1-c1ccccc1 | 0.1% (inactive)
CC1CC(C)CN(S(=O)(=O)c2ccc3c(c2)oc(=O)n3CC(=O)N2CCOCC2)C1 (stereo not drawn) | 2.5% (inactive)
N#Cc1c(NC(=O)CSc2nnnn2C2CCCC2)sc2c1CCCC2 | 50.4% (active)
O=C(Nc1ccccc1-c1nc2ccccc2o1)c1ccc2c(c1)OCCO2 | 79% (active)
COc1cc(S(=O)(=O)n2nnc3ccccc32)c(OC)cc1Cl | 59.1% (active)
COCc1nc2ccccc2n1CCOc1ccccc1OC | -0.4% (inactive)
CC1CC(=O)N(CC(=O)N2CCCC2)c2ccccc2S1 (stereo not drawn) | -21% (inactive)
C=CCn1cnc2c(c1=O)c1nc3ccccc3nc1n2Cc1ccccc1 | -3.7% (inactive)
c1cncc(C2Nc3ccccc3-c3nc4ccccc4n32)c1 (stereo not drawn) | 3.3% (inactive)

Structure (SMILES) | cytotoxicity
O=C(NCc1ccco1)c1ccc2c(c1)C(=O)c1ccccc1-2 | 5.3% (inactive)
CC1CCCC(C)N1C(=O)Cn1c(SCC(=O)Nc2ccc3c(c2)OCO3)nc2ccccc21 (stereo not drawn) | 8.4% (inactive)
O=C(COc1ccccc1Cl)NCc1ccncc1 | -2.3% (inactive)
Cc1ccc(C(=O)Nc2nc3ccccc3n2CCN2CCCC2)cc1 | -3.5% (inactive)
O=C(CSc1nc(-c2ccccc2)cc(=O)[nH]1)N1CCOCC1 | 8.9% (inactive)
COc1ccc(OC)c(Nc2cc(C(=O)NCCCN3CCOCC3)c3ccccc3n2)c1 | 1.8% (inactive)
Cn1c(Cn2c(=O)sc3ccccc32)nnc1SCC(=O)N1CCN(c2ccccc2)CC1 | 8.3% (inactive)
COCCNC(=O)CN1CCOc2ccccc21 | -4.3% (inactive)
O=C(Nc1ccc2c(c1)oc1ccccc12)c1cccnc1 | 53.2% (active)
CCCC(=O)Nc1ccccc1NC(=O)CN(C)S(=O)(=O)c1ccccc1 | -1.8% (inactive)
O=c1c2c3nc4ccccc4nc3n(-c3cccc(F)c3)c2ncn1Cc1ccc2c(c1)OCO2 | 7.3% (inactive)
c1ccc(Cn2nnc3c(N4CCCC4)ncnc32)cc1 | 8.8% (inactive)
CCOC(=O)N1CCN(c2ncnc3c2[nH]c2ccc(OC)cc23)CC1 | 18.4% (inactive)
COc1ccc(-c2nnnn2-c2ccccc2OC)cc1 | 36.6% (inactive)
O=C(CSc1nc(-c2ccccc2)nc2c1CCCC2)N1CCOCC1 | -14.2% (inactive)
CCn1c2ccccc2c2cc(C3C(C#N)=C(N)OC4=C3C(=O)CC(C)(C)C4)ccc21 (stereo not drawn) | -10.7% (inactive)
O=C(CNC(=O)c1ccco1)OCc1ccc(Cl)cc1 | -3% (inactive)
c1ccc(Cn2nnnc2C(c2cccs2)N2CCOCC2)cc1 (stereo not drawn) | -11.8% (inactive)
CCOC(=O)Cc1csc(NC(=O)CSc2ncnc3c2cnn3-c2ccc(OC)cc2)n1 | 4.2% (inactive)
O=C(NCCCNC(=O)c1ccccn1)c1ccccn1 | 9.7% (inactive)
COCCOC(=O)c1c(C)oc2ccc(NS(=O)(=O)c3ccccc3)cc12 | 17.1% (inactive)
